This note sets out measurements from ChEMBL document CHEMBL4513216, “Probing the Open Global Health Chemical Diversity Library for Multistage-Active Starting Points for Next-Generation Antimalarials” (ACS Infect Dis, 2020).

About 8,600 (12%) of roughly 69,000 compounds showed an effect of 50% or more. Shown is part of a subset that was picked to be rich in strong results.

The subject of this experiment is Plasmodium berghei. Put plainly: Screen against P. berghei liver stage (PbLuc), transformed with Luciferase, at 10uM. In kind it is functional, HepG2. Particulars: tested at 10 uM.
With `CCOC1CCCN(C(=O)c2ccccc2NCc2cccnc2)C1` (stereo not given), the INHIBITION is on record as 16.8%.
In the case of `COc1ccccc1C1CCCN1CC(=O)N1CCC(C(N)=O)CC1` (stereo not given), the INHIBITION is reported as 34%.
Turning to `Cc1ccc(CN2CCn3cc(CN4CCN(C)CC4)nc3C2)cc1`, the INHIBITION turned out to be 72.9%.
As for `CNc1nc2c(c(C(=O)N3CCCC3)n1)CN(C(=O)C1CCCC1)CC2`, the INHIBITION worked out at 43.4%.
In the case of `O=C(c1cc2c(s1)CCC2)N1CCC(c2ccncc2)CC1`, the INHIBITION worked out at 32.3%.
The value for `O=C(Nc1ccccc1)C1=CC2(CCNCC2)c2ccccc21` was 48.2%; that for `NC(=O)c1cn2cc(-c3ccccc3Cl)n(CC3CC3)c(=O)c2n1` was 5.46%; that for `Cc1ccc2c(c1)[C@@H](CC(=O)N1CCN(C)CC1)CCO2` was -12.2%.
As for `CC(C)Cc1noc(CN(C)C(=O)CCNC(=O)c2ccccc2F)n1`, the INHIBITION amounted to 51.5%.
As for `Cc1csc(C(Cc2ccsc2)NC(=O)CN(C)Cc2ccccn2)n1` (stereo not given), the INHIBITION was found to be 28.3%.
The value for `Cc1cc(C)cc(OCCNC(=O)C(C)Sc2nncn2C)c1` (stereo not given) was 53.6%; that for `COc1cc(CNC(C)Cn2cccn2)cc(OC)c1` (stereo not given) was 25.1%; that for `Cc1ccc(CN(C(=O)NC2CCS(=O)(=O)C2)C2CC2)o1` (stereo not given) was 2.79%.
The result for `CC(C)CC1SCC(=O)Nc2c1cnn2C1CCCC1` (stereo not given) reads -37.2%; that for `CN(C)c1ncccc1C(=O)N1CCCC1Cn1cccn1` (stereo not given), -21.5%.
The value for `COc1ccc(-c2cc3nn(CC(N)=O)c(=O)n3c(C)n2)cc1` was 14.3%; that for `CCC(O)CN1CCN(C(=O)c2ccc(N(C)C)nn2)CC1` (stereo not given) was -26.6%; that for `CC(C)N1CC[C@@H]2[C@H](COCC3CC3)CN(C)C(=O)[C@@H]2CC1` was 10.5%.
On to `CC(C)N(C)CC(=O)Nc1nccn1Cc1ccccc1Cl`, for which the INHIBITION is given as -11.9%.
In the case of `CC(C)N1CCC(CNC(=O)CCc2cc(F)ccc2F)C1` (stereo not given), the INHIBITION came to -20.3%.
Regarding `O=C(c1cccnc1)N1CCC2(CC1)CNc1c(F)cccc12`, the INHIBITION was 40.5%.
Consider `Cc1cccc(C)c1OCCC(=O)N1CCC(c2nncn2C)CC1`, for which the INHIBITION turned out to be 55.9%.
The value for `CC(C)C(=O)Nc1ccc(Sc2nncn2C)c(Cl)c1` was 24.8%.
With `Fc1ccc(F)c(CN2CCC(c3n[nH]c4ncccc34)CC2)c1`, the INHIBITION is given as -10.5%.
Regarding `N#Cc1ccc(S(=O)(=O)N2CSCC2C(=O)NCC(F)(F)F)cc1` (stereo not given), the INHIBITION is on record as -13.5%.
As for `CC(=O)N1CCN(c2ccnc3c(F)cc(Br)cc23)CC1`, the INHIBITION is listed as 40.6%.
As for `COc1cccc2c(=O)n(Cc3ccnc(C)c3)cnc12`, the INHIBITION is 17.5%.
With `Cc1cccc(S(=O)(=O)NC(=O)CN(C)Cc2ccccc2)c1`, the INHIBITION is given as 55.1%.
The value for `COc1ccnc(N2CCN(C(=O)Cc3ccsc3)CC2)n1` was -47.6%.
Consider `COc1ccc2c(c1)C1(CCNCC1)CC2NC1CC1` (stereo not given), for which the INHIBITION was 94.6%.
In the case of `O=C(NCc1ccccn1)c1cnc(C2CCCN2)cn1` (stereo not given), the INHIBITION is reported as 18.3%.
Turning to `COC(=O)CN(CC1CCOC1)C1CC1` (stereo not given), the INHIBITION is 50.5%.
Turning to `O=C(N[C@@H]1CCN(Cc2cccc3nonc23)C[C@H]1O)c1cccnc1`, the INHIBITION is given as 12.9%.
With `CC(C)(C)CN1CC(O)CN(C(=O)c2cccc(C(F)(F)F)c2)CC1=O` (stereo not given), the INHIBITION was 60.8%.
As to `c1cncc(C[C@H]2[C@H](N3CCOCC3)CCN2Cc2cccs2)c1`, the INHIBITION was determined as -7.24%.
With `c1csc(CN2C[C@H]3CCC[C@@]3(COCC3CCOCC3)C2)n1`, the INHIBITION was 49.7%.
Regarding `CC[C@@H](Cn1ncc2ccccc2c1=O)NC(=O)c1cnc(C)cn1`, the INHIBITION amounted to -20.6%.
With `COCC(=O)N1CCOC(c2ccc(N(C)C)cn2)C1` (stereo not given), the INHIBITION worked out at 50.1%.
With `Cc1ccoc1C(=O)NC1CCN(Cc2cccc3c2OCCO3)CC1`, the INHIBITION is on record as 52.1%.
In the case of `O=C1COc2cc(C(=O)NCc3ccc(Cl)s3)ccc2N1`, the INHIBITION is 16.8%.
In the case of `CC(C)N1CCC2(CC1)CC(NS(C)(=O)=O)c1ccccc1O2` (stereo not given), the INHIBITION is recorded as -12.2%.
The result for `O=S(=O)(N1CCOCC1)N1CCOC(CCc2ccccc2)C1` (stereo not given) reads -23.4%.
For `COc1ccccc1N1CCN(Cc2ncc(C)c(OC)c2C)CC1=O`, the INHIBITION was determined as 37.4%.
The value for `COCCn1ccc2cc(C(=O)NC3CCOC(C)(C)C3)ccc21` (stereo not given) was -16.5%; that for `CCN1CCC2(CC1)CC(CC(=O)N(C)C)c1ccc(F)cc12` (stereo not given) was 53%.
The value for `Cc1occc1C(=O)N1CCC2(CCN(Cc3nccs3)C2)CC1` was 1.81%; that for `O=C1Cc2cc(NC(=O)N3CCCN(Cc4cccs4)CC3)ccc2N1` was 42.7%.
Consider `COc1cccc(CN2CCC3(CCN(C(=O)C4CC=CC4)CC3)C2)c1`, for which the INHIBITION worked out at 21.3%.
On to `CN1C(=O)CC(c2cnn(C)c2)C12CCN(C(=O)c1ccnnc1)CC2` (stereo not given), for which the INHIBITION is listed as 57.9%.
Consider `Cc1nc(CN2C[C@@H]3CN(C(=O)c4cccn4C)C[C@@H]3C2)cs1`, for which the INHIBITION was 16.1%.
As to `COCCS(=O)(=O)N(Cc1cscn1)c1ccccc1`, the INHIBITION came out at 22.8%.
`CC(C)(C)c1nnnn1CC(=O)N(CCC#N)c1ccccc1`: the INHIBITION turned out to be 65.6%.
Take `CC(c1nc(C2CC2)no1)N1CCc2c(ncn2C2CC2)C1` (stereo not given): the INHIBITION worked out at 17%.
The result for `Cc1ccc(CN(Cc2ccccn2)C(=O)C2CCCCCN2C)s1` (stereo not given) reads 27.6%.
`O=C(c1cccnc1N1CCCCC1)N1CCCC(n2ccnc2)C1` (stereo not given): the INHIBITION is reported as 22.55%.
Take `Cc1cnn(C2CN(c3ncnc4[nH]ccc34)C2)c1`: the INHIBITION is on record as 15%.
Regarding `O=C(Nc1nccs1)NC1CCN(Cc2ccccn2)CC1`, the INHIBITION is 17.4%.
Regarding `CCOc1ccc(NC(=O)N(CCC#N)Cc2ccccn2)cc1F`, the INHIBITION is -1.95%.
The result for `O=C(NCCc1cnccn1)C1(N2CCCCC2)Cc2ccccc2C1` reads 43.7%.
For `CCCc1nc(C)c(CNc2nc(C)nc3oc(C)nc23)s1`, the INHIBITION amounted to 48.9%.
With `Cc1ncnc2c1CCN(C(=O)N(C)C)CC2`, the INHIBITION is reported as 80.1%.
In the case of `c1cc(CNc2ncc(-c3cnccn3)c(C3CC3)n2)ccn1`, the INHIBITION was 75.9%.
The result for `Cc1csc(N2CCN(CC(=O)N3CCCC3)CC2C)n1` (stereo not given) reads 32.25%; that for `COc1ccc2nnc(CCC(=O)Nc3nc4c(s3)CCCC4)n2n1`, -2.09%.
For `CC1c2ncc(Cn3cncn3)n2CCN1CC1CCOCC1` (stereo not given), the INHIBITION was found to be -8.28%.
`Cc1noc(C(C)C)c1C(=O)NCc1ccc2c(c1)OCCO2`: the INHIBITION turned out to be -28.4%.
For `CN(C)CC(=O)N1CCCCC1c1nc(N)ncc1-c1ccccc1` (stereo not given), the INHIBITION turned out to be 12.3%.
For `Cc1cc(C[S+]([O-])Cc2ccccc2F)on1` (stereo not given), the INHIBITION is on record as 10.1%.
As for `COCc1nc2cc(NCc3csc(C)n3)ccc2o1`, the INHIBITION came to 14.9%.
On to `Cc1noc2nc(C3CCCN(Cc4ccncc4)C3)cc(C(F)F)c12` (stereo not given), for which the INHIBITION stood at 34%.
As to `CS(=O)(=O)N1C[C@@H](Oc2ccccn2)[C@H]2OCCC[C@H]21`, the INHIBITION is 29%.
As to `CC(C)(C)c1cc(CN2C[C@H]3CC[C@@H](C2)N(Cc2ccccn2)C3)n[nH]1`, the INHIBITION worked out at 33.3%.
On to `Fc1ccc(Oc2nccnc2C2CCN(C3CCOCC3)CC2)cc1`, for which the INHIBITION is reported as 38.7%.
The result for `O=C(NC1CCN(c2ccccc2OC(F)F)C1)c1c[nH]nn1` (stereo not given) reads -39.7%.
The value for `CCc1nccn1C1CCCN(C(=O)C2=NN(C)C(=O)CC2)C1` (stereo not given) was 53%.
The result for `Cc1ccc(S(=O)(=O)c2ncccc2CN2CCCC2)cc1` reads 42.4%; that for `c1ccc(-c2cc(CN3C[C@H]4CC[C@@H](C3)N(CC3CCC3)C4)on2)cc1`, 86.8%; that for `O=C(N1CCOCC1)N1CCc2ncnc(Oc3cccnc3)c2CC1`, 0.734%.
`CC(C)CNC(=O)N1CC[C@@H]2CN(Cc3cccnc3)S(=O)(=O)[C@@H]2CC1`: the INHIBITION came out at 32.1%.
The value for `CCOC(=O)N1CCN(C(=O)C(CC)n2cccn2)CC1` (stereo not given) was 31.2%.
In the case of `Cc1cnn(CC2CCCN2C(=O)c2ccc(Cl)cc2F)c1` (stereo not given), the INHIBITION was 3.73%.
With `COc1ccc2c(c1)CCCN2C(=O)CNCC1CN(C)CCO1` (stereo not given), the INHIBITION stood at -39.2%.
For `O=S(=O)(C1CC1)N1CCO[C@@H]2CC(COCc3cccnc3)C[C@H]21` (stereo not given in full), the INHIBITION was found to be 34.5%.
Consider `COC(=O)c1cccc(C(=O)N2CCN(c3cccc(C)c3C)CC2)n1`, for which the INHIBITION was found to be 74.2%.
For `CCOCCCOC(=O)c1ccc2c(c1)[nH]c(=O)n2C`, the INHIBITION is recorded as -5.47%.
Take `CC(C)CN1CCC2(COCc3cnc(-c4ccccc4)nc32)C1` (stereo not given): the INHIBITION amounted to 69.3%.
On to `Cc1ccc(C(=O)N2Cc3c(CN4CCCCC4)nn(C)c3C2)cc1C`, for which the INHIBITION was determined as 65.4%.
Turning to `CN1CCC(N2CCC(C(=O)N(C)C)CC2)CC1`, the INHIBITION came out at 28.5%.
In the case of `CCS(=O)(=O)N1C[C@@H]2CN(Cc3cnn(C)c3)CCO[C@@H]2C1`, the INHIBITION worked out at -13%.
Take `Cc1nc(C)n(CC2CN(Cc3ccncc3)Cc3nccn3C2)n1` (stereo not given): the INHIBITION is given as -15.6%.
Consider `CC(CCNC(=O)NCCc1ccc(S(N)(=O)=O)cc1)c1ccccc1` (stereo not given), for which the INHIBITION is 54.8%.
`CC(C)c1cc(C(=O)N2CCCC(n3cncn3)C2)n[nH]1` (stereo not given): the INHIBITION is recorded as 15.6%.
The value for `Cc1nc(CCC(N)=O)cc(C2CCNCC2)n1` was -10.8%.
The value for `COc1ccc(C2CCCCCN2S(C)(=O)=O)cc1` (stereo not given) was 27.4%; that for `CC(C)[C@H]1CN(C(=O)CC2CCC2)C[C@@H]1N(C)C` was 3.06%.
Regarding `O=C(c1cc(Cl)c[nH]1)N1CCN(CCc2ccccn2)CC1`, the INHIBITION was found to be 9.79%.
With `Cc1ncsc1CN1CCOC(C)(C(N)=O)C1` (stereo not given), the INHIBITION is listed as 15.5%.
For the compound `Cc1nccc(-c2cccc(NCC(=O)N3CCCC(C)C3)c2)n1` (stereo not given), the INHIBITION is 53.9%.
Take `COCCNC(=O)C1CN(Cc2cccc(C)n2)Cc2ccnn2C1` (stereo not given): the INHIBITION was 7.77%.
For `CCOC(=O)N1CC(C)=C(C)CN1C(=O)Nc1ccc(Cl)c(Cl)c1`, the INHIBITION was 13%.
On to `O=C(NCCc1ccccc1)N1CC[C@@H]2CNS(=O)(=O)[C@@H]2CC1`, for which the INHIBITION is listed as 23.1%.
`CC(C)NC(=O)CC1COC2(CCN(Cc3ccsc3)CC2)C1` (stereo not given): the INHIBITION is given as 13.7%.
In the case of `COCCN1CCC2(CCN(c3ncccn3)CC2)C1=O`, the INHIBITION is on record as 34.6%.
The value for `COc1cccc(CNC(C)Cn2cccn2)c1OC` (stereo not given) was 20.9%; that for `COc1cc(C(=O)NS(=O)(=O)c2cccc(C#N)c2)cc(OC)c1Br` was 34.7%; that for `Cc1ccc(SCC2CNc3nc4ccccc4c(=O)n32)c(C)c1` (stereo not given) was 49.9%.
On to `COC(=O)c1ccc(NS(=O)(=O)c2cnc(NC(C)=O)s2)cc1`, for which the INHIBITION came out at 1.86%.
With `CC(NCc1ccc(C(N)=O)cc1)c1ccc(Cl)c(Cl)c1` (stereo not given), the INHIBITION is listed as -29.2%.
Consider `Cc1noc(C(C)C)c1C(=O)NCc1cccc(CN(C)C)c1`, for which the INHIBITION came to 51.1%.
The value for `COc1ccc(CN2CCN(C(C)c3nc(C4CC4)no3)CC2)cc1` (stereo not given) was 40.3%.
